Compound activity (PubChem)
PMP22 txn: PMP22 gene transcription modulation; S16 Pmp22-F2sN Schwann cells, FLuc/NLuc coincidence luminescence, 24 h; AID 1508649; Potency, µM (doses to about 57.5 µM), for the others: at the highest dose activity change, negative = inhibition, hits mostly inhibitors; 43,000 compounds, 2% hits; active = clear falling dose curves in both reporters; inconclusive = both reporters move, but less clearly or upward; inactive = either reporter flat; the % is the NLuc reporter signal
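Luminescent read-out of sequential FLuc and NLuc signals from a reporter embedded in the Pmp22 3' UTR of S16 Schwann cells, taken after 24 h compound exposure at 37C; compounds reducing both signals score as inhibitors of expression.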
OvCa metastasis: ovarian cancer metastasis inhibition, 3D TME model; SKOV3ip1-GFP adhesion/invasion on 3D omental model, fluorescence; Potency, µM (highest dose often 45.8 µM), for the others: at the top dose activity change, negative = inhibition, hits mostly inhibitors; 46,000 compounds, 0.1% hits; AID 1963576;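 also: plate controls were DMSO wells for no effect and tomatine positive control wells for full effect; nearly all actives have a fitted effect of over 65% in size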
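A 3D layer of primary human omental fibroblasts, mesothelial cells, fibronectin and collagen I, grown 48 hr, received SKOV3ip1-GFP cells in serum-free medium plus compounds at 0.36-46 umol/L. After 2 hr RT and 16 hr 37 C, fixed adherent GFP cells were counted; normalized to DMSO and tomatine.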
pS6 MEF inh: mTORC1 pathway inhibition measured by phospho-rpS6 | Potency, µM (doses to about 38.3 µM), without a hit: at the top dose activity change, negative = inhibition, hits mostly inhibitors | AID 493208 | Tsc2-/- p53-/- MEF, phospho-rpS6 immunofluorescence/PI, 24 h | 44,000 compounds, 0.78% hits;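 also: plate controls were DMSO for no effect and rapamycin for full effect; nearly all actives have a fitted effect of over 50% in size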
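Immunofluorescence of rpS6 phosphorylation in Tsc2-/-, p53-/- MEFs after 24 h compound exposure, normalized to propidium iodide signal. Activity is expressed as % positive cells, thresholded with 7.5 nM rapamycin.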
S16 F2sN tox: cytotoxicity in S16 Pmp22-F2sN Schwann cells; Potency, µM (top dose mostly 57.5 µM), inactives show at the highest dose activity change, negative = cytotoxicity, usual class: cytotoxic; 43,000 compounds, 0.48% hits; S16 Pmp22-F2sN Schwann cells (luciferase reporters placed in the Pmp22 gene) viability, CellTiter-Glo, 24 h; also: nearly all actives have a fitted effect of over 65% in size
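Luminescence from CellTiter-Glo, read by CCD camera after a 15 min room-temperature incubation, served as the viability signal. Reporter Schwann cells (S16 Pmp22-F2sN) had been treated with pin-transferred compounds for 24 h at 37C.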
* hit, by the source's call; [ ] = another dose, or the depositor's remark. Shown are actives, neighbours in structure and some others; about 2.6% of the full set was active somewhere. Unless noted, calls follow the shape of the dose curve; as a rule, active = well fitted curve in the direction sought with a large enough effect; inconclusive = small, poorly fitted or top-dose-only effect, or another doubt; inactive = no such curve, though single readings can be large; an effect the other way counts as inactive or inconclusive. Unless noted, % is scaled to controls: 0 for no effect and ±100 for the full control effect; potency is read from the fitted curve at half-maximal effect.

What do the screens show for `Cn1cc(-c2cnn3c(N)c(Br)c([C@H]4CCCNC4)nc23)cn1`?
OvCa metastasis: 18%

Results for COc1ccccc1-c1cc(C(=O)Nc2cc(OC)c(OC)c(OC)c2)no1 ?
PMP22 txn: 3.8µM*; OvCa metastasis: -26%; pS6 MEF inh: inconclusive; S16 F2sN tox: inconclusive

What do the screens show for `Cc1ccc(NC(=O)c2nnn(Cc3cccc(C(F)(F)F)c3)c2N)c(C)c1`?
PMP22 txn: 6µM*; OvCa metastasis: inactive; pS6 MEF inh: inconclusive; S16 F2sN tox: inconclusive

Results for Cc1c(O)cccc1C(=O)N[C@@H](CSc1ccccc1)[C@H](O)CN1C[C@H]2CCCC[C@@H]2C[C@@H]1C(=O)NC(C)(C)C ?
OvCa metastasis: 2%

How did Cc1ccc(C(=O)CC2(O)C(=O)N(Cc3ccccc3)c3ccccc32)c(C)c1 (stereo not drawn) do in these assays?
PMP22 txn: -27%; OvCa metastasis: 6%; pS6 MEF inh: 18µM*; S16 F2sN tox: inconclusive

Results for O=c1ccn([C@@H]2O[C@H](CO)[C@H](O)[C@@H]2F)c(=O)[nH]1 ?
OvCa metastasis: 2%

How did COc1ccc(Oc2nc3c(C)cccn3c(=O)c2/C=C(\C#N)c2nc3ccccc3[nH]2)cc1 do in these assays?
PMP22 txn: 7%; OvCa metastasis: 3%; pS6 MEF inh: 13µM*; S16 F2sN tox: -3%

What do the screens show for `O=C(NC1CCCCC1)/C(=C/c1ccc(Cl)cc1)NC(=O)c1ccccc1`?
PMP22 txn: inconclusive; OvCa metastasis: -14%; pS6 MEF inh: 15µM*; S16 F2sN tox: inconclusive

What do the screens show for `CCCC1=Nc2cc(C(=O)NCc3ccccc3)ccc2Sc2ccccc21`?
PMP22 txn: 12µM*; OvCa metastasis: inconclusive; pS6 MEF inh: inconclusive; S16 F2sN tox: inconclusive

Results for O=C(Nc1cccc(Cl)c1)Nc1ncc(CCNc2ncnc3ccsc23)s1 ?
OvCa metastasis: -5%

How did Cc1ccccc1CN1C(=O)C(O)(CC(=O)c2ccccc2)c2cc(Cl)ccc21 (stereo not drawn) do in these assays?
PMP22 txn: inconclusive; OvCa metastasis: inconclusive; pS6 MEF inh: 12µM*; S16 F2sN tox: inconclusive

Results for Cc1ccc(S(=O)(=O)Nc2nc3ccccc3nc2Nc2ccc3nsnc3c2)cc1 ?
OvCa metastasis: -10%[23.2 µM]

How did O=C(NCCCN1CCN(c2cccc(Cl)c2)CC1)c1sc2ncccc2c1-n1cccc1 do in these assays?
PMP22 txn: inconclusive; OvCa metastasis: inactive; pS6 MEF inh: -11%; S16 F2sN tox: inconclusive

Results for O=C(NC1CCN(Cc2ccccc2)CC1)c1ccc(Cn2c(=O)c3ccccc3n(Cc3ccc(F)cc3)c2=O)cc1 ?
PMP22 txn: inconclusive; OvCa metastasis: 3%; pS6 MEF inh: 3.3µM*; S16 F2sN tox: inconclusive

What do the screens show for `Cc1ccc(NC(=O)c2c(NC(=O)c3ccccc3)sc3c2CCC3)cc1`?
PMP22 txn: -3%; OvCa metastasis: 2%; pS6 MEF inh: -3%; S16 F2sN tox: 0%

Results for Cc1ccc(S(=O)(=O)c2nc(-c3cccs3)oc2SCC(=O)Nc2cc(C)cc(C)c2)cc1 ?
PMP22 txn: inconclusive; OvCa metastasis: inconclusive; pS6 MEF inh: 21µM*; S16 F2sN tox: 1%

Results for CCc1ccc(S(=O)(=O)c2nnn3c2nc(N(C)Cc2ccccc2)c2cc(Cl)ccc23)cc1 ?
PMP22 txn: 2%; OvCa metastasis: 9%; pS6 MEF inh: -5%; S16 F2sN tox: 10%

What do the screens show for `COc1ccc(-c2ccc(CCC(=O)O)n2-c2ccccc2O)cc1`?
PMP22 txn: -54%; OvCa metastasis: -10%; pS6 MEF inh: 13µM*; S16 F2sN tox: 4%

How did CN(C[C@@H]1COCCO1)S(=O)(=O)Nc1ccc2ccc3ncc(-c4cnn(C)c4)cc3c(=O)c2c1 do in these assays?
OvCa metastasis: 27%

Results for COCCN1Cc2cccc(C(=O)Nc3ccc(C)c(F)c3)c2C1=O ?
PMP22 txn: -8%; OvCa metastasis: 1%; pS6 MEF inh: 1%; S16 F2sN tox: -7%

How did O=[N+]([O-])c1cn2c(n1)OC[C@@H](OCc1ccc(OC(F)(F)F)cc1)C2 do in these assays?
OvCa metastasis: 2%

Results for C[C@@]1(C(=O)Nc2ccc(F)nc2)CCCN1c1nc(Nc2cc(C3CC3)[nH]n2)c2cccn2n1 ?
OvCa metastasis: -26%

What do the screens show for `COCCNC(=O)C1CCN(C(=O)c2cc3sccc3n2Cc2ccc(Cl)cc2)CC1`?
PMP22 txn: 10µM*; OvCa metastasis: inactive; pS6 MEF inh: 1%; S16 F2sN tox: inconclusive

Results for Cc1cc(F)ccc1S(=O)(=O)NCC(c1ccco1)S(=O)(=O)c1cccs1 (stereo not drawn) ?
PMP22 txn: inconclusive; OvCa metastasis: inconclusive; pS6 MEF inh: 1%; S16 F2sN tox: 16µM*

How did Cc1cccc2c1-c1sc(C(=O)NCCc3ccc(Cl)cc3)cc1CO2 do in these assays?
PMP22 txn: inconclusive; OvCa metastasis: -24%; pS6 MEF inh: inconclusive; S16 F2sN tox: 32µM*

Results for CCCn1c(=O)c2[nH]c(C34CC5CC3C[C@@H](C5)C4)nc2n(CCC)c1=O ?
OvCa metastasis: -4%

What do the screens show for `CC(C)COc1ccc(C(=O)NCC2(N3CCN(C)CC3)CCCCC2)cc1`?
PMP22 txn: inconclusive; OvCa metastasis: inconclusive; pS6 MEF inh: 16µM*; S16 F2sN tox: inconclusive

What do the screens show for `CCOC(=O)N1c2ccc(C(F)(F)F)cc2[C@@H](N(Cc2cc(C(F)(F)F)cc(C(F)(F)F)c2)C(=O)OC)C[C@H]1CC`?
OvCa metastasis: 4%

How did CCC(C)S(=O)(=O)c1oc(-c2cccs2)nc1S(=O)(=O)c1ccccc1 (stereo not drawn) do in these assays?
PMP22 txn: 1.4µM*; OvCa metastasis: -20%; pS6 MEF inh: 1.2µM*; S16 F2sN tox: 2.5µM*

How did CNC1CCC(N(Cc2cccc(-c3ccncc3)c2)C(=O)c2sc3c(F)ccc(F)c3c2Cl)CC1 (stereo not drawn) do in these assays?
OvCa metastasis: -4%

Results for NC(=O)c1nn2c(C(F)(F)F)cc(-c3ccc(Br)cc3)nc2c1Cl ?
PMP22 txn: -19%; OvCa metastasis: -3%; pS6 MEF inh: -2%; S16 F2sN tox: 28µM*

How did CCCc1oc2ccc(NS(=O)(=O)c3ccc(OCC)cc3)cc2c1C(=O)OCC do in these assays?
PMP22 txn: inconclusive; OvCa metastasis: -1%; pS6 MEF inh: 15µM*; S16 F2sN tox: -27%
